“And” between values parts separate entries of the source, which are not always exact repeats. Equal values may be shown once.
Tests used:
[1] = tested on: Botulinum neurotoxin type F light chain protease (Clostridium botulinum); assay: Botulinum neurotoxin type F light chain protease inhibition, multiplex microsphere flow cytometry, validation set (AID 588459); settings: multiplex microsphere protease substrate cleavage assay, at 10 µM, stronger effect = higher value
[2] = biological target: Botulinum neurotoxin type A (Clostridium botulinum) (UniProt P0DPI0); assay: BoNT/A light chain protease inhibitors, biochemical, multiplex microsphere flow cytometry, validation set (AID 588460); settings: at 10 µM, stronger effect = higher value
[3] = biological target: Lethal factor (Bacillus anthracis) (UniProt P15917); assay: Lethal factor protease inhibitors, Bacillus anthracis, multiplex microsphere cleavage assay, validation set (AID 588461); settings: flow cytometry, at 10 µM, stronger effect = higher value

Measured: inhibition

COc1ccc(/C=C/C(=O)Nc2ccccc2C(=O)O)cc1OC
inactive: [1] 2.5% | [2] -0.9% | [3] -6%

COc1cccc(N2C(=O)CC(c3c[nH]c4ccccc34)C2=O)c1 (centres undefined)
inactive: [1] 1.4% | [2] 2.4% | [3] -2%

NC(CO)C(=O)NNCc1ccc(O)c(O)c1O (centres undefined)
inactive: [1] -15.8% | [2] -11.2% | [3] -25.4%

CC(C)CN1CCN(Cc2cccn2-c2ccccn2)CC1CCO (centres undefined)
inactive: [1] -0.4% | [2] -0.5% | [3] 3.6%

C/C(=N/N1CCN(Cc2cccc3ccccc23)CC1)c1cccnc1
inactive: [1] 6.2% | [2] -0.9% | [3] -4%

CCc1cc2c(C)cc(=O)oc2cc1OC(=O)C1CCCN1C(=O)OC(C)(C)C (centres undefined)
inactive: [1] 0.1% | [2] -1.6% | [3] -1.1%

O=C1CCCN1CCCn1cnc2c([nH]c3ccc(F)cc32)c1=O
inactive: [1] 0% | [2] -0.3% | [3] 2.3%

COc1ccc2[nH]c(CN3CCN(CC(C)C)C(CCO)C3)c(C)c2c1 (centres undefined)
inactive: [1] 2.4% | [2] 1.6% | [3] 3.1%

CCOC(=O)c1ccc(N2C(=O)C(CC(N)=O)N(CCc3ccc(OC)c(OC)c3)C2=S)cc1 (centres undefined)
inactive: [1] 2% | [2] 1.1% | [3] -0.3%

CCOC(=O)C1=C(C)NC(C)=C(C(=O)OC)C1c1cccc([N+](=O)[O-])c1 (centres undefined)
inactive: [1] -1.6% | [2] 0.4% | [3] -10%

COc1ccc2c(c1OC)C(=O)NC(C)=C(C(=O)OC(C)(C)C)C2O (centres undefined)
inactive: [1] 4.3% | [2] -0.4% | [3] -5.3%

C[C@]12CC[C@@H]3c4ccc(O)cc4CC[C@H]3[C@@H]1CC[C@@H]2OC(=O)CCC(=O)O
inactive: [1] -0.1% | [2] -0.4% | [3] -10%

CC(=O)Oc1cc(C(C)C)c(OCCN(C)C)cc1C
inactive: [1] 1.9% | [2] 2% | [3] 0.9%

CC1(C)c2ccccc2N2CC(=O)NC21/C=C/c1ccco1 (centres undefined)
inactive: [1] 3.2% | [2] 0.5% | [3] 0.4%

Cn1c(SCC(=O)c2ccccc2)nnc1-c1ccncc1
inactive: [1] 1.7% | [2] 0.4% | [3] 3.4%

CCC12CN3CC(CC)(CN(C1)C31C(=O)N(C)c3ccc(C)cc31)C2=O (centres undefined)
inactive: [1] -1.6% | [2] 0.1% | [3] -7.3%

CO[C@@]1(NC(=O)Cc2cccs2)C(=O)N2C(C(=O)O)=C(COC(N)=O)CS[C@@H]21
inactive: [1] -1.9% | [2] 1.4% | [3] -10%

CC1Cc2ccccc2N1NC(=O)c1ccc(Cl)c(S(N)(=O)=O)c1 (centres undefined)
inactive: [1] 1.4% | [2] 0.7% | [3] -0.2%

NC(=O)c1c(-c2ccccc2)oc2ccc(O)cc12
inactive: [1] -1.9% | [2] -0.3% | [3] -5.1%

Cc1cc(=O)oc2cc(OC(C)C(=O)NCC3CCCO3)ccc12 (centres undefined)
inactive: [1] 3% | [2] 0.9% | [3] -4.8%

O=C(O)c1cc2cc(Cl)cc(Cl)c2oc1=O
inactive: [1] -2.3% | [2] 0.4% | [3] 1.1%

COC(=O)C1[C@H]2C(=O)N(Cc3cccs3)C[C@]23C=C[C@H]1O3 (some centres undefined)
inactive: [1] -0.5% | [2] -0.7% | [3] -4%

NC(N)=N/N=C/c1cccc(Cl)c1Cl
inactive: [1] 0.9% | [2] 1.3% | [3] -3.3%

NS(=O)(=O)c1cc2c(cc1C(F)(F)F)NC(Cc1ccccc1)NS2(=O)=O (centres undefined)
inactive: [1] 2.4% | [2] 1.4% | [3] 3.5%

N=c1c[n+](N2CCOCC2)[n-]o1
inactive: [1] -6.3% | [2] 0.1% | [3] 0.2%

CC(=O)OCC(=O)[C@H]1CC[C@H]2[C@@H]3CCC4=CC(=O)CC[C@]4(C)[C@H]3CC[C@]12C
inactive: [1] -5.8% | [2] -1.1% | [3] -5.7%

Cc1ccc(C(CC(=O)NCc2ccco2)c2ccc(OC(C)C)cc2)cc1 (centres undefined)
inactive: [1] 0.4% | [2] -1.6% | [3] -4%

O=C(OCCNC(=O)c1ccc2ccccc2n1)c1ccc(F)cc1
inactive: [1] 1.8% | [2] -0.7% | [3] 4.4%

CC1(C)CC(=O)c2c(nc3ccccc3c2N)C1
inactive: [1] 1% | [2] -0.5% | [3] 7.9%

Cn1c2c(c(=O)[nH]c1=O)C(c1ccc(O)cc1)C1=C(N2)c2ccccc2C1=O (centres undefined)
inactive: [1] -0.8% | [2] -0.5% | [3] 3.1%

COC(=O)CN1CC(=O)N(c2ccccc2)C1=S
inactive: [1] -0.8% | [2] 0% | [3] -1%

CCOC(=O)c1oc2cc(O)cc(C)c2c(=O)c1-c1cscn1
inactive: [1] 1.4% | [2] 1.8% | [3] -2.6%

O=C1[C@@H]2[C@H](Cc3ccc(O)cc3)N[C@]3(C(=O)Nc4ccccc43)[C@@H]2C(=O)N1c1ccc(F)cc1
inactive: [1] 1.3% | [2] 1.7% | [3] -2.6%

O=C(NCCC(c1ccccc1)c1ccco1)c1cccs1 (centres undefined)
inactive: [1] 3.1% | [2] -2.7% | [3] 3%

COc1cc([C@@H]2c3cc4c(cc3[C@H](O)[C@H]3COC(=O)[C@H]23)OCO4)cc(OC)c1OC
inactive: [1] 1.4% | [2] 0% | [3] -2.8%

CC(=O)c1cccc(NC(=O)N[C@@H](CC(C)C)C(=O)O)c1
inactive: [1] -0.3% | [2] -1.7% | [3] -2.8%

COc1ccc2oc(C)c(C(N)=O)c2c1
inactive: [1] -1.6% | [2] 0.5% | [3] -0.4%

O=C(O)Cc1ccc(O)c(F)c1
inactive: [1] 2.3% | [2] -0.5% | [3] -3.6%

Cc1nonc1CN(C)C(=O)c1ccc(OC2CCN(Cc3ccccn3)CC2)cc1
inactive: [1] 0% | [2] -1.4% | [3] -0.2%

COc1ccc(C(=O)Nc2cccc3cccnc23)cc1OC
inactive: [1] -2.2% | [2] -2.2% | [3] -4.6%

CC(C)(Sc1cc(C(C)(C)C)c(O)c(C(C)(C)C)c1)Sc1cc(C(C)(C)C)c(O)c(C(C)(C)C)c1
inactive: [1] 0% | [2] -2.2% | [3] -7.4%

Cc1cc(=O)[nH]c(=S)[nH]1
inactive: [1] -3.5% | [2] -3.3% | [3] -7.5%

CCN(Cc1ccncc1)Cc1nc(Cc2ccccc2Cl)no1
inactive: [1] -4.4% | [2] -0.8% | [3] -2.6%

COC(=O)c1cc(Br)c(=O)n(CCc2ccc(O)cc2)c1
inactive: [1] 2.6% | [2] 1.3% | [3] -5.3%

CC(C)CC1c2[nH]c3ccccc3c2CCN1C(=O)CCC(=O)N(C)C (centres undefined)
inactive: [1] 1.9% | [2] -0.3% | [3] 2.9%

COc1ccc2c(c1OC)C(=O)OC2C1c2c(cc3c(c2OC)OCO3)CCN1C (centres undefined)
inactive: [1] 0.2% | [2] -0.4% | [3] 0.2%

CC(=O)Nc1nc(CCC(C)C)cc2c1c(=O)oc1ccccc12
inactive: [1] 1.3% | [2] -0.1% | [3] -9.4%

OCC1CCN(Cc2cn(Cc3ccccc3)nc2-c2cc3ccccc3o2)CC1
inactive: [1] -0.4% | [2] -0.7% | [3] -0.9%

C1COC(NC(C2CC2)C2CC2)=N1
inactive: [1] 3% | [2] -0.1% | [3] -5%

CCn1nc(C(=O)O)c(=O)c2cc3c(cc21)OCO3
inactive: [1] 5.7% | [2] 0.6% | [3] 0.2%

Cc1ccccc1OCCSc1nc2ncnc(N)c2[nH]1
inactive: [1] 0.8% | [2] -1% | [3] 0.1%

C=CCOC(=O)C1=C(C)NC(=O)NC1/C=C/c1ccccc1OC (centres undefined)
inactive: [1] 1% | [2] 0.4% | [3] -0.8%

CCC(NC(C)C)C(O)c1ccc(O)c(O)c1 (centres undefined)
inactive: [1] -5.4% | [2] -0.9% | [3] -4%

CN1[C@@H](CC(=O)c2ccccc2)CCC[C@H]1C[C@H](O)c1ccccc1
inactive: [1] 3.2% | [2] -1% | [3] -2.2%

COc1ccc(-c2noc(CCc3ccccc3)n2)cc1
inactive: [1] -8.8% | [2] -1.1% | [3] -11%

COC(=O)c1ccccc1NC(=O)c1ccc(COc2ccc3c(c2)CCC3)cc1
inactive: [1] 2.7% | [2] -0.5% | [3] 2%

N=c1ccn(CC(=O)NC(N)=O)c2ccccc12
inactive: [1] 3.3% | [2] 1.6% | [3] 3.1%

CN(C)CCCN1c2ccccc2Sc2ccc(Cl)cc21
inactive: [1] -3.6% and 2.8% | [2] 0.6% | [3] -0.5% and 0.1%

CCc1cc2c3c(c(=O)oc2cc1O)CCCC3
inactive: [1] -1.1% | [2] 2.2% | [3] 4.1%

O=C(Cc1cccc2ccccc12)N1CC[C@@]2(O)CCCC[C@H]2C1
inactive: [1] 2.2% | [2] 0.2% | [3] -5.4%

CC(C)(C)N(Cc1ccccc1)C(=O)c1ccc(Br)o1
inactive: [1] -1.1% | [2] 0.8% | [3] 11.8%

O=C(O)[C@H](Cc1ccccc1)NC(=O)N1CCC(Cc2ccccc2)CC1
inactive: [1] 5.5% | [2] 0.9% | [3] -2.3%

Cc1ccccc1NC(=O)c1c(C)cc(=O)oc1C
inactive: [1] -0.8% | [2] -0.1% | [3] 1.7%

Reference: PubChem BioAssay
